For assay [1], the target named is Rap guanine nucleotide exchange factor 3 (Homo sapiens) (UniProt O95398). The assay is described as follows: Confirmatory qHTS for antagonist of cAMP-regulated guanine nucleotide exchange factor 3 (EPAC1) (AID 1645880). Also: nearly all actives have a fitted effect of over 55% in size. Also: potency is read from the fitted curve at half-maximal effect. Summed up:
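Released BODIPY-GDP fluoresces less than Rap1-bound BODIPY-GDP; the signal is followed at 480/540 nm at 5-min intervals over 30 min, after 5 min at room temperature. Reactions contain 100 nM EPAC1, 250 nM RAP1B-BODIPY-GDP and 50 uM GDP; results are normalized to ATA and DMSO.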

The target is the same in assay [2]. The assay is described as follows: Confirmatory qHTS for agonist of cAMP-regulated guanine nucleotide exchange factor 3 (EPAC1) (AID 1645881).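 Also: EPAC1 catalysed release of BODIPY-GDP from Rap1B seen as fluorescence loss; 100% = effect of cAMP agonist control; nearly all actives have a fitted effect of over 75% in size.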
Assay [3] has as its target Rap guanine nucleotide exchange factor 4 (Homo sapiens) (UniProt Q8WZA2). The assay is described as follows: Confirmatory qHTS for agonist of cAMP-regulated guanine nucleotide exchange factor 4 (EPAC2) (AID 1645884).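 Also: nucleotide exchange releases bodipy-GDP from Rap1 and this lowers its fluorescence; % is scaled to controls: 0 for no effect and ±100 for the full control effect; nearly all actives have a fitted effect of over 65% in size.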 For orientation: qHTS replaces the single test concentration by a dilution series.
For assay [4] the target is unchanged. The assay is described as follows: Confirmatory qHTS for antagonist of cAMP-regulated guanine nucleotide exchange factor 4 (EPAC2) (AID 1645885). Also: nearly all actives have a fitted effect of over 25% in size. Also: potency is read from the fitted curve at half-maximal effect. As to activity change, negative = inhibition: % is scaled to controls: 0 for no effect and ±100 for the full control effect.
The target of assay [5] is Rap guanine nucleotide exchange factor 3 (Homo sapiens) (UniProt O95398). The assay is described as follows: Counterscreen qHTS for antagonist of cAMP-regulated guanine nucleotide exchange factor 3 (EPAC1) (AID 1645888). Also: % of control where 0% means no effect. The method, boiled down: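 Measured: fluorescence of BODIPY-GDP bound to Rap1B, which falls as exchange proceeds. Conditions include 50 uM competing GDP, 5 and 30 min reads, and a later cAMP challenge for antagonist detection.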
Sequence of Rap guanine nucleotide exchange factor 3 (Homo sapiens) (O95398 whole entry, looked up): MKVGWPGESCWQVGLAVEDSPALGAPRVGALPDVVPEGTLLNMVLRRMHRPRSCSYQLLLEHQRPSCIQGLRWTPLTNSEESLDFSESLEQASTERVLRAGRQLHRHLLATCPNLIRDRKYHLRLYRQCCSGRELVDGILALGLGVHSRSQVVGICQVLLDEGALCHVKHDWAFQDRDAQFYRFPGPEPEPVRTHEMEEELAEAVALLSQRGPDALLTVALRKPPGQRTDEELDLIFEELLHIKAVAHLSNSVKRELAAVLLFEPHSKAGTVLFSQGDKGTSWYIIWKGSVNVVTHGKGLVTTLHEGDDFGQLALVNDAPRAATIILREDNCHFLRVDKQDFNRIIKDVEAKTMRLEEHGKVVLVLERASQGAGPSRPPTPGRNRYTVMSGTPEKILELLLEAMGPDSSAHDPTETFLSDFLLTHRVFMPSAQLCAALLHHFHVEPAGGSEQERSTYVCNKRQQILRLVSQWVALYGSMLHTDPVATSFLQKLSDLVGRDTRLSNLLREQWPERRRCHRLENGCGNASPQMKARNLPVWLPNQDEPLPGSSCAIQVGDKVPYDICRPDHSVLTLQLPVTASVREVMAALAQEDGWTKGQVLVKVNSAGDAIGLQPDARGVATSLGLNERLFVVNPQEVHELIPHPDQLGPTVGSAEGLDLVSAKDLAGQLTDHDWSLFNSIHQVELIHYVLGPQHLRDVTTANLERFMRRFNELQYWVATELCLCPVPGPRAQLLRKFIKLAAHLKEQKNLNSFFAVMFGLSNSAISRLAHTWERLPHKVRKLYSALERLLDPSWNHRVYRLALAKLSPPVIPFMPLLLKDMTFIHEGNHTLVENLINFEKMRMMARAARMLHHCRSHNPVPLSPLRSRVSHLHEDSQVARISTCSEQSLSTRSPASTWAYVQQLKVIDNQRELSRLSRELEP
For orientation: The purpose of a counterscreen is to sort out artefacts and off-target activity.

Results filed as inconclusive are left out. A number with no mark means an inactive call. The source made the active and inactive calls. Calls follow the shape of the dose curve; as a rule, active = well fitted curve in the direction sought with a large enough effect; inconclusive = small, poorly fitted or top-dose-only effect, or another doubt; inactive = no such curve, though single readings can be large; an effect the other way counts as inactive or inconclusive.

Sequence of Rap guanine nucleotide exchange factor 4 (Homo sapiens) (Q8WZA2 whole entry, looked up): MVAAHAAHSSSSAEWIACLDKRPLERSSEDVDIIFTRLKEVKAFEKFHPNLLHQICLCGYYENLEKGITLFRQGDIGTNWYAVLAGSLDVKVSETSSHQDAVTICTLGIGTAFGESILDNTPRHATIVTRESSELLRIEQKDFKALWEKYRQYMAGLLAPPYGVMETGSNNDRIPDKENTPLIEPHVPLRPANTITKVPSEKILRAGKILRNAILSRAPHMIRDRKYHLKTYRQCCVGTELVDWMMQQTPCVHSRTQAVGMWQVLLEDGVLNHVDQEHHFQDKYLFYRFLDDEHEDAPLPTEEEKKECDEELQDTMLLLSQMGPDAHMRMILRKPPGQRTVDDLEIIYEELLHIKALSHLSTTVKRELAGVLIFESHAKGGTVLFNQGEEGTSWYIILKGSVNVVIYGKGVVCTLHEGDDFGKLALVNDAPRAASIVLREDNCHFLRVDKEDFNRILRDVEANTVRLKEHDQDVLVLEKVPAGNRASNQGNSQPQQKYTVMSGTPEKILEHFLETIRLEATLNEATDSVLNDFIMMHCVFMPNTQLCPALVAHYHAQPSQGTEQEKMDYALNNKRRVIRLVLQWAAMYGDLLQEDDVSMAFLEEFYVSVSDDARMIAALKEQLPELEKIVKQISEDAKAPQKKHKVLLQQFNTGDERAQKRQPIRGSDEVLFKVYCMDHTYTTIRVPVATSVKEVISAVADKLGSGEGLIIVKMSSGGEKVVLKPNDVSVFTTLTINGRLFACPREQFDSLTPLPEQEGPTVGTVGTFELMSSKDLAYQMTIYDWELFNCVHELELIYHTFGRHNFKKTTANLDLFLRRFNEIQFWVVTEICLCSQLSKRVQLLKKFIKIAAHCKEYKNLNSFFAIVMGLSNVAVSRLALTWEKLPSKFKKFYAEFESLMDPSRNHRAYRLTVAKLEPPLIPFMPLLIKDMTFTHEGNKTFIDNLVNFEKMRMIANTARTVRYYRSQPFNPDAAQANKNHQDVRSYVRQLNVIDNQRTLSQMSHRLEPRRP

On to `CCCC(=O)O[C@@H]1C[C@@H](C)N(C(=O)c2ccccc2)c2ccc(C)cc21`, for which the Potency entry in assay [1], in assay [2], in assay [3], in assay [4] and in assay [5] was “inactive” throughout.
Consider `Cc1ccc(C)c(-c2ccc(=O)n(Cc3cccc(Br)c3)n2)c1`, for which the Potency result in assay [1], in assay [2], in assay [3] and in assay [5] was “inactive” throughout. Besides, in assay [4], the Potency is 19 µM (active).
Turning to `CC(=O)Nc1cccc(NC(=O)CSc2nc(=O)n(CCN3CCOCC3)c3c2CCCC3)c1`, the Potency result in assay [1], in assay [2], in assay [3], in assay [4] and in assay [5] was “inactive” in each case.
As to `CCOc1ccc(CCNC(=O)c2ccc3c(=O)[nH]c4c(C(=O)NC(C)C)sc(=S)n4c3c2)cc1`, the Potency in assay [1] is 21.3 µM (active). The Potency result in assay [2], in assay [3], in assay [4] and in assay [5] was “inactive” each time.
Regarding `C/C(C/C(C)=C1/SC(=S)NC1=O)=C1\SC(=S)NC1=O`, the Potency in assay [1] was 1.69 µM (active); in assay [4] it was 21.3 µM (active). The Potency entry in assay [2], in assay [3] and in assay [5] was “inactive” throughout.
Turning to `COc1ccc(N(Cc2cccs2)C(=O)c2ccco2)cc1`, the Potency entry in assay [1], in assay [2], in assay [3] and in assay [5] was “inactive” in each case. In addition, the outcome in assay [4] is “inactive [at 12.7 µM]”.
Consider `COc1cccc(C(NC(C)=O)c2nc(-c3csc4ccccc34)cs2)c1` (stereo not given), for which the Potency entry in assay [1], in assay [2] and in assay [4] was “inactive” in each case. Moreover, the activation in assay [3] was 1.45% [at 17.1 µM, percent relative to cAMP agonist control]. In assay [5], the activity change, negative = inhibition is -22.7% [at 30.8 µM].
Regarding `Cc1ccc(O)c(N=Cc2cc(Cc3ccccc3)cc([N+](=O)[O-])c2O)c1`, the Potency is 33.8 µM (active) in assay [1] and 47.8 µM (active) in assay [4]. Further, the Potency entry in assay [2], in assay [3] and in assay [5] was “inactive” each time.
In the case of `COc1ccc(C2=Cc3ccccc3C(CC(=O)C3CC3)N2c2ccc(C#CCCO)cc2)cc1` (stereo not given), the Potency result in assay [1], in assay [2] and in assay [4] was “inactive” throughout. The activation in assay [3] is 14.6% [at 17.1 µM, percent relative to cAMP agonist control]. In addition, the activity change, negative = inhibition in assay [5] was -1.57% [at 30.8 µM].
As to `COc1ccc(C2C=C(c3ccccc3)Nc3nnnn32)cc1` (stereo not given), the Potency entry in assay [1], in assay [2], in assay [3], in assay [4] and in assay [5] was “inactive” throughout.
On to `COc1ccc2ccccc2c1C(=O)/C=C\c1ccoc1`, for which the Potency in assay [1] is 42.6 µM (active). Besides, the Potency result in assay [2], in assay [3], in assay [4] and in assay [5] was “inactive” in each case.
In the case of `CCOc1ncccc1C(=O)Nc1ccc(C)c(S(=O)(=O)N2CCCCCC2)c1`, the Potency result in assay [1], in assay [2], in assay [3], in assay [4] and in assay [5] was “inactive” throughout.
In the case of `COc1ccc(Cl)cc1N1C(=O)C2CCCN2C1c1ccccc1F` (stereo not given), the Potency entry in assay [1], in assay [2], in assay [3], in assay [4] and in assay [5] was “inactive” throughout.
As for `CN(C)C(=O)c1cccc(-c2cnc3c(NC=O)cc(-c4ccc(F)cc4)cn23)c1`, the Potency entry in assay [1], in assay [2], in assay [3], in assay [4] and in assay [5] was “inactive” each time.
Turning to `COc1ccc2cc(-c3cn4c(n3)sc3cc(F)ccc34)c(=O)oc2c1`, the Potency entry in assay [1], in assay [2], in assay [3], in assay [4] and in assay [5] was “inactive” each time.
On to `CCc1ccccc1C1=CC(=O)C[C@H](c2ccc(OC)cc2)C1`, for which the Potency result in assay [1], in assay [2], in assay [3], in assay [4] and in assay [5] was “inactive” throughout.
For `Cc1cccc(NCC(=O)N/N=C\c2ccc[nH]2)c1`, the Potency result in assay [1], in assay [2], in assay [3], in assay [4] and in assay [5] was “inactive” each time.
Take `COc1ccc(N(C)C(=O)c2oc(=O)c3ccccc3c2-c2ccc(C)cc2)c(OC)c1`: the Potency entry in assay [1], in assay [2], in assay [3], in assay [4] and in assay [5] was “inactive” in each case.
As for `CCCCOc1ccccc1Cn1c(=O)oc2ccc(C)cc21`, the Potency result in assay [1], in assay [2], in assay [3], in assay [4] and in assay [5] was “inactive” each time.
`CC(=O)Nc1ccc(NS(=O)(=O)c2cn(C)c(=O)n(C)c2=O)cc1`: the Potency result in assay [1], in assay [2] and in assay [4] was “inactive” throughout. The activation in assay [3] is 8.18% [at 17.1 µM, percent relative to cAMP agonist control]. For the same compound, the activity change, negative = inhibition in assay [5] was 9.16% [at 30.8 µM].
Take `COc1ccc(S(=O)(=O)N2CCC[C@H]2C(=O)N2CCC[C@H]2C(=O)N[C@@H](C)c2ccccc2)cc1C`: the Potency result in assay [1], in assay [2] and in assay [4] was “inactive” each time. Also, the activation in assay [3] is 1.42% [at 17.1 µM, percent relative to cAMP agonist control]. Moreover, in assay [5], the activity change, negative = inhibition was 6.49% [at 30.8 µM].
On to `Cc1ccc2c(c1)c1c3n2CCN(C(=O)C2CC2)C3CCC1` (stereo not given), for which the Potency result in assay [1], in assay [2], in assay [3] and in assay [5] was “inactive” throughout. Moreover, the Potency in assay [4] is 75.7 µM (active).
Regarding `Cc1ccc(C(=O)NCCCNC(=O)c2ccco2)cn1`, the Potency entry in assay [1], in assay [2], in assay [3], in assay [4] and in assay [5] was “inactive” each time.
As for `CCOc1ccc(C(=O)NCC(=O)NCC(c2ccco2)N2CCCCC2)cc1OCC` (stereo not given), the Potency result in assay [1], in assay [2] and in assay [4] was “inactive” throughout. Also, the activation in assay [3] is -0.0767% [at 17.1 µM, percent relative to cAMP agonist control]. In addition, the activity change, negative = inhibition in assay [5] was -4.11% [at 30.8 µM].
Take `CC1(C(=O)Nc2ccc(Cl)cc2)Cc2c(-c3cccc(C(N)=O)c3)ccnc2O1` (stereo not given): the Potency entry in assay [1], in assay [2] and in assay [4] was “inactive” throughout. In addition, the activation in assay [3] is 9.22% [at 17.1 µM, percent relative to cAMP agonist control]. The activity change, negative = inhibition in assay [5] was 3.15% [at 30.8 µM].

Source of the values: PubChem BioAssay (NCATS).
